The source made the active and inactive calls. Rule for the calls: active = hit-call score of the fitted dose curve at least 0.9, where 1 is the maximum; inactive = score below 0.9.

Read-out in assay [1]: C-C motif chemokine 2 (Homo sapiens) (UniProt P13500)
As to the kind of experiment: BSK_KF3CT_MCP1: BioMAP Diversity Plus: KF3CT Assay for Monocyte Chemoattractant Protein 1 (MCP1/CCL2) Biomarker Activity (AID 2283073). As to conditions: primary human keratinocytes with fibroblasts; actives raise or lower the signal. The procedure, abridged:
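Human keratinocyte plus foreskin fibroblast primary co-culture exposed to chemical for 24 h. MCP-1 levels measured by ELISA. Bidirectional curve fitting relative to DMSO negative control as baseline.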

Read-out in assay [2]: Matrix Metallopeptidase 9 (MMP9), MMP9 (gene 4318)
As to the kind of experiment: BSK_KF3CT_MMP9: BioMAP Diversity Plus: KF3CT Assay for Matrix Metallopeptidase 9 (MMP9) Biomarker Activity (AID 2283074).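 Note: MMP9 protein level quantified by ELISA in the co-culture.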 As to conditions: primary human keratinocytes with fibroblasts; actives raise or lower the signal. The procedure, abridged: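 MMP-9 quantified by ELISA after 24 h chemical treatment of primary human skin keratinocyte/fibroblast co-cultures; gain or loss fitted against DMSO, with parallel SRB staining (0.1% SRB, 560 nm) for overt cytotoxicity.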

Read-out in assay [3]: urokinase plasminogen activator (uPA), PLAU (gene 5328)
In words: BSK_KF3CT_uPA: BioMAP Diversity Plus: KF3CT Assay for urokinase plasminogen activator (uPA) Biomarker Activity (AID 2283075). As to conditions: primary human keratinocytes with fibroblasts; actives raise or lower the signal. The procedure, abridged:
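ELISA read-out of uPA 24 h after dosing human skin keratinocytes co-cultured with foreskin fibroblasts. Signal change fitted both ways relative to DMSO; sulforhodamine B on parallel cultures marks overt cytotoxicity.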

Read-out in assay [4]: CD40, CD40 (gene 958)
In words: BSK_LPS_CD40: BioMAP Diversity Plus: LPS Assay for CD40 Biomarker Activity (AID 2283076). As to conditions: primary human HUVEC with PBMC; actives raise or lower the signal. The procedure, abridged:
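Primary human umbilical vein endothelial cells co-cultured with peripheral blood mononuclear cells, LPS-stimulated, were dosed with chemical and read 24 h later. CD40 levels were measured by ELISA and fitted bidirectionally against DMSO as negative control and baseline.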

Read-out in assay [5]: E-selectin (Homo sapiens) (UniProt P16581)
In words: BSK_LPS_Eselectin: BioMAP Diversity Plus: LPS Assay for Eselectin Biomarker Activity (AID 2283077). As to conditions: primary human HUVEC with PBMC; actives raise or lower the signal. The procedure, abridged:
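Human umbilical vein endothelial cells co-cultured with peripheral blood mononuclear cells under LPS stimulation; E-selectin measured by ELISA 24 h after chemical dosing. Activity fitted bidirectionally against DMSO as negative control and baseline.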

Read-out in assay [6]: Interleukin-8 (IL8), CXCL8 (gene 3576)
In words: BSK_LPS_IL8: BioMAP Diversity Plus: LPS Assay for Interleukin-8 (IL8) Biomarker Activity (AID 2283078). As to conditions: primary human HUVEC with PBMC; actives raise or lower the signal. The gist of the method:
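Human umbilical vein endothelial cells co-cultured with PBMC were stimulated with LPS; IL-8 levels were measured by ELISA 24 h after chemical dosing. Activity was fitted bidirectionally against DMSO as negative control and baseline.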

Read-out in assay [7]: Interleukin-1 alpha (IL1a), IL1A (gene 3552)
In words: BSK_LPS_IL1a: BioMAP Diversity Plus: LPS Assay for Interleukin-1 alpha (IL1a) Biomarker Activity (AID 2283080). As to conditions: primary human HUVEC with PBMC; actives raise or lower the signal. The procedure, abridged:
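Human umbilical vein endothelial cells co-cultured with peripheral blood mononuclear cells were LPS-stimulated and exposed to test chemicals for 24 h. IL-1 alpha was quantified by ELISA, with bidirectional curve fitting against DMSO as the negative control and baseline.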

Read-out in assay [8]: Monocyte Chemoattractant Protein-1 (MCP1), CCL2 (gene 6347)
In words: BSK_LPS_MCP1: BioMAP Diversity Plus: LPS Assay for Monocyte Chemoattractant Protein-1 (MCP1) Biomarker Activity (AID 2283081).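 For AC50: secreted MCP-1 protein quantified by ELISA in culture supernatant.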 As to conditions: primary human HUVEC with PBMC; actives raise or lower the signal. The procedure, abridged: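 HUVEC plus PBMC co-culture (human primary cells, LPS system) exposed to test chemical for 24 h; MCP-1 measured by ELISA. Bidirectional curve fitting against DMSO baseline; parallel SRB total-protein staining flags overt cytotoxicity.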

Assay [9] is described as follows: BSK_LPS_PGE2: BioMAP Diversity Plus: LPS Assay for Prostaglandin E2 (PGE2) Biomarker Activity (AID 2283082).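 For AC50: secreted prostaglandin E2 measured by ELISA in LPS-stimulated co-culture.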 As to conditions: primary human HUVEC with PBMC; actives raise or lower the signal. The gist of the method: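 ELISA read-out of PGE2 from human umbilical vein endothelial cells co-cultured with peripheral blood mononuclear cells under LPS, 24 h post-dose. Gain or loss of signal scored relative to DMSO baseline.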

Read-out in assay [10]: Macrophage colony-stimulating factor (MCSF), CSF1 (gene 1435)
In words: BSK_LPS_MCSF: BioMAP Diversity Plus: LPS Assay for Macrophage colony-stimulating factor (MCSF) Biomarker Activity (AID 2283083). As to conditions: primary human HUVEC with PBMC; actives raise or lower the signal. The gist of the method: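 Human umbilical vein endothelial cells co-cultured with peripheral blood mononuclear cells were exposed to compound for 24 h. M-CSF levels were measured by ELISA, and bidirectional curve fitting used DMSO as the negative control and baseline.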

Read-out in assay [11]: Tissue Factor, F3 (gene 2152)
As to the kind of experiment: BSK_LPS_TissueFactor: BioMAP Diversity Plus: LPS Assay for Tissue Factor Biomarker Activity (AID 2283084). As to conditions: primary human HUVEC with PBMC; actives raise or lower the signal. The gist of the method:
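Human umbilical vein endothelial cells co-cultured with peripheral blood mononuclear cells were dosed and stimulated with LPS. Cell-surface CD142 was quantified by ELISA at 24 h. Activity was fitted bidirectionally against DMSO baseline.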

Read-out in assay [12]: Tumor necrosis factor (Homo sapiens) (UniProt P01375)
As to the kind of experiment: BSK_LPS_TNFa: BioMAP Diversity Plus: LPS Assay for Tumour Necrosis Factor alpha (TNFa) Biomarker Activity (AID 2283085).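 Note: TNFa protein level quantified by ELISA in the co-culture.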 As to conditions: primary human HUVEC with PBMC; actives raise or lower the signal. The gist of the method:
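HUVEC/PBMC co-culture, LPS-stimulated; 24 h post-dose; TNFa by ELISA; gain or loss of signal fitted bidirectionally vs DMSO baseline.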

Read-out in assay [13]: Vascular cell adhesion molecule 1 (VCAM1), VCAM1 (gene 7412)
As to the kind of experiment: BSK_LPS_VCAM1: BioMAP Diversity Plus: LPS Assay for Vascular cell adhesion molecule 1 (VCAM1) Biomarker Activity (AID 2283086). As to conditions: primary human HUVEC with PBMC; actives raise or lower the signal. The gist of the method: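 ELISA read-out of VCAM-1 at 24 h post-dosing in an LPS-driven HUVEC/PBMC primary human co-culture; gain or loss of signal fitted bidirectionally against DMSO baseline. Cytotoxicity tracked in parallel cultures by SRB total-protein staining.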

Read-out in another assay: CD38, CD38 (gene 952)
In words: BSK_SAg_CD38: BioMAP Diversity Plus: SAg Assay for CD38 Biomarker Activity (AID 2283087). As to conditions: primary human HUVEC with PBMC; actives raise or lower the signal. The procedure, abridged:
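Measures CD38 on a human endothelial/PBMC co-culture driven by SEB and TSST-1, 24 h after compound exposure, using ELISA with fluorescence detection; DMSO defines baseline for bidirectional curve fitting.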

Read-out in assay [14]: CD40, CD40 (gene 958)
As to the kind of experiment: BSK_SAg_CD40: BioMAP Diversity Plus: SAg Assay for CD40 Biomarker Activity (AID 2283088). As to conditions: primary human HUVEC with PBMC; actives raise or lower the signal. The procedure, abridged: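 Human umbilical vein endothelial cells co-cultured with PBMC; CD40 levels measured by ELISA with fluorescence read-out 24 h after chemical dosing. Gain or loss of signal fitted bidirectionally against DMSO baseline.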

Read-out in a further assay: CD69, CD69 (gene 969)
In words: BSK_SAg_CD69: BioMAP Diversity Plus: SAg Assay for CD69 Biomarker Activity (AID 2283089).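 Note: cell surface CD69 protein quantified by ELISA with fluorescence detection.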 As to conditions: primary human HUVEC with PBMC; actives raise or lower the signal. The procedure, abridged:
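Primary human vascular co-culture (umbilical vein endothelium with peripheral blood mononuclear cells) exposed to test chemical for 24 h. CD69 levels quantified by fluorescence ELISA; DMSO served as negative control for bidirectional fitting.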

Read-out in assay [15]: Monocyte Chemoattractant Protein-1 (MCP1), CCL2 (gene 6347)
As to the kind of experiment: BSK_SAg_MCP1: BioMAP Diversity Plus: SAg Assay for Monocyte Chemoattractant Protein-1 (MCP1) Biomarker Activity (AID 2283090). As to conditions: primary human HUVEC with PBMC; actives raise or lower the signal. The gist of the method:
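Values derive from bidirectional fitting of ELISA-measured MCP1 against DMSO controls. Readings were taken 24 h after dosing human vascular endothelial cells co-cultured with peripheral blood mononuclear cells under superantigen stimulation.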

Read-out in assay [16]: E-selectin (Homo sapiens) (UniProt P16581)
In words: BSK_SAg_Eselectin: BioMAP Diversity Plus: SAg Assay for Eselectin Biomarker Activity (AID 2283091). As to conditions: primary human HUVEC with PBMC; actives raise or lower the signal. The procedure, abridged: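 HUVEC co-cultured with PBMC, compound dosed then read at 24 h; E-selectin measured by ELISA. Activity fitted bidirectionally against DMSO as negative control and baseline.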

Read-out in assay [17]: Monokine induced gamma interferon (MIG), CXCL9 (gene 4283)
As to the kind of experiment: BSK_SAg_MIG: BioMAP Diversity Plus: SAg Assay for Monokine induced gamma interferon (MIG) Biomarker Activity (AID 2283092). As to conditions: primary human HUVEC with PBMC; actives raise or lower the signal. The gist of the method:
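Endothelial cells and PBMC were co-cultured, exposed to test chemicals, and sampled 24 h later. MIG was measured by ELISA, and responses were fitted in both directions relative to DMSO.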

Sequence of E-selectin (Homo sapiens) (P16581 whole entry, looked up): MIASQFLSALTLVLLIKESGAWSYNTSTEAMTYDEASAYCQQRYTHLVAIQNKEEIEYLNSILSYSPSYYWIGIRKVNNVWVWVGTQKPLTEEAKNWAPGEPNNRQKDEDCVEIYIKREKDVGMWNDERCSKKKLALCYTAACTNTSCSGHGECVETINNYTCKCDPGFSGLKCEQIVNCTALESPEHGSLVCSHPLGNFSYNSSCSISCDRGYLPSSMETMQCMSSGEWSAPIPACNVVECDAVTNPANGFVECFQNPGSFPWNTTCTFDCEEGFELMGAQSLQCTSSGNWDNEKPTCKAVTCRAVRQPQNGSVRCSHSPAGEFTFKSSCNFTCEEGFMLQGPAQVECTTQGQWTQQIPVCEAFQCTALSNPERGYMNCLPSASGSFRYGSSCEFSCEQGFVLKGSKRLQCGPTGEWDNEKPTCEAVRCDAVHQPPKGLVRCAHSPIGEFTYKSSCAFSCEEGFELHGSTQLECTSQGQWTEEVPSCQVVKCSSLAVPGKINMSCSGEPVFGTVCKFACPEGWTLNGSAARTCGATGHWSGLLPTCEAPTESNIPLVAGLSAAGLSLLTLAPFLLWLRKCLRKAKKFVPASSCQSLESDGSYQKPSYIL
Sequence of Tumor necrosis factor (Homo sapiens) (P01375 whole entry, looked up): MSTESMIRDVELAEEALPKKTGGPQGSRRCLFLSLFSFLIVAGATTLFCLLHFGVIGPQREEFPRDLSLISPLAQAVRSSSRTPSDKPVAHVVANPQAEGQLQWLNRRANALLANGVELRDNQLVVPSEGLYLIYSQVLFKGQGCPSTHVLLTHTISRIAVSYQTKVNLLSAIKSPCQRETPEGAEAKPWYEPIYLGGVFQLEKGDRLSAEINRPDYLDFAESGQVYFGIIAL

One may read the AC50 as the concentration giving half of the maximal activity seen. Take `CN1CCN(c2ccccc2/C=C2\SCCN(c3ccc(Cl)c(Cl)c3)C2=O)CC1`: the AC50 in [1] is 32.4 µM (active); in [2] it was 26.8 µM (active); in [3], 30.1 µM (active); with CD40, CD40 (gene 958) [4], 7.34 µM (active); in assay [6], 20 µM (active); in assay [7], 20 µM (active). Moreover, the AC50 in assay [8] was 12.1 µM (active); in assay [12], 20 µM (active); in [13], 13 µM (active); with CD38, CD38 (gene 952) it was 24.1 µM (active); in the assay with CD40, CD40 (gene 958) [14] it was 20 µM (active); in the assay with CD69, CD69 (gene 969), 20 µM (active). In assay [15], the half-maximal activity concentration (AC50) is 23 µM (active). Also, the result in [5], in assay [9], in assay [10], in assay [11], in assay [16] and in assay [17] was inactive.

On to `Oc1cc2ccccc2c2ccccc12`, for which the concentration at half-maximal activity (AC50) was 6.26 µM (active) in assay [1]; 5.66 µM (active) in assay [2]; 7.13 µM (active) in assay [3]; 5.93 µM (active) with CD40, CD40 (gene 958) [4]; 11.1 µM (active) in assay [5]; 12.6 µM (active) in [6]. In addition, the AC50 in assay [7] is 7.63 µM (active); in [8] it was 11.1 µM (active); in assay [9], 3.34 µM (active); in [10], 7.85 µM (active); in [11] it was 9.95 µM (active); in assay [13], 9.03 µM (active). In addition, the half-maximal activity concentration (AC50) with CD38, CD38 (gene 952) is 10 µM (active); in the assay with CD40, CD40 (gene 958) [14] it was 9.94 µM (active); with CD69, CD69 (gene 969), 8.99 µM (active); in assay [15], 7.84 µM (active); in assay [16] it was 8.61 µM (active); in assay [17], 10.8 µM (active).

Regarding `CC1=C(/C=C/C(C)=C/C=C/C(C)=C/C(=O)O)C(C)(C)CCC1`, the AC50 is 32.4 µM (active) in assay [1]; 32.6 µM (active) in assay [2]; 31.2 µM (active) in assay [3]; 4.45 µM (active) with CD40, CD40 (gene 958) [4]; 6.18 µM (active) in assay [5]; 0.918 µM (active) in [9]. Besides, the concentration at half-maximal activity (AC50) in assay [10] was 4.31 µM (active); in assay [12] it was 0.358 µM (active); in assay [13] it was 24.3 µM (active); with CD38, CD38 (gene 952), 21.9 µM (active); with CD40, CD40 (gene 958) [14] it was 20.5 µM (active); with CD69, CD69 (gene 969), 8.54 µM (active). Moreover, the values for the AC50 in assay [16] and in assay [17] were 6.38 µM (active) and 36.5 µM (active), respectively. Besides, the result in [6], in [7], in assay [8], in assay [11] and in [15] was inactive.
